Assay results taken from PubChem BioAssay.
A number with no mark means an inactive call. The source made the active and inactive calls.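 How the source made its calls: active means inhibition at or above 50% relative to wild type and mutant plate controls; inactive means inhibition below 50%.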

Assay: inhibitors of Chlamydomonas gravitaxis, primary screen, whole organism, Chlamydomonas reinhardtii, WT vs cilia-less mutant, absorbance, 96-well (AID 463189);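 further: 0% = wild type cc124 cells in DMSO and 100% = ciliumless bld1 mutant cells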
Conditions: OD600 absorbance, 2 days, at 10 µM, hits give high values

| SMILES | inhibition |
| --- | --- |
| CCN1CCCC1Cn1cnc2c([nH]c3ccc(C)cc32)c1=O (centres undefined) | 128% (active) |
| CCOC(=O)CSc1nc(N)c(C#N)c(-c2ccc(OC)cc2)c1C#N | -7.05% |
| CCOC(=O)CC1=C(C(=O)OCC)C(c2cc(OC)c(OC)cc2OC)C(C#N)=C(N)O1 (centres undefined) | 15.6% |
| CCCOc1ccc(/C(O)=C2/C(=O)C(=O)N(CCN(C)C)C2c2ccncc2)cc1 (centres undefined) | 8.14% |
| CN=C1c2c(-c3ccccc3)c3cc(OC)ccc3n2CCN1C | 2.56% |
| COCCOC(=O)C1=C(C)NC(SCC(=O)NC(C)(C)C)=C(C#N)C1c1ccco1 (centres undefined) | 27.7% |
| c1ccc(-c2nnc3n2N=C(c2ccc4c(c2)OCO4)CS3)nc1 | -7.21% |
| C=COC(=O)CSc1nc(-c2cccs2)ccc1C#N | 8.37% |
| Cn1c(=O)oc2cc(C(=O)c3ccccc3)ccc21 | -6.29% |
| CCOc1nc(SCCOc2ccc(C)cc2)nc(N(C)C)n1 | 30.3% |
| Cc1ccc(CC2CC(=O)N(c3ccc4c(c3)OCCO4)C2=O)cc1 (centres undefined) | 25.7% |
| COC(=O)Cn1cc(C(=O)OC)cc(Br)c1=O | -6.78% |
| CCN(CC)CCNC(=O)c1c(C)oc2cc(Br)c(OC)cc12 | -1.94% |
| N=c1c2c(-c3ccccc3)c(-c3ccccc3)n(Cc3ccccc3)c2ncn1CCCn1ccnc1 | 118% (active) |
| Cc1cc(C)nc(N(C#N)S(=O)(=O)c2ccccc2Cl)n1 | -0.932% |
| CC1(C)Cc2c(sc3nc(SCC#N)n(C4CCCCC4)c(=O)c23)CO1 | -8.06% |
| CN1CCN(C(=O)CSc2nc(-c3cccs3)ccc2C#N)CC1 | 21.2% |
| O/N=C1\CCc2cc(Cl)ccc21 | -12.6% |
| CC(C)CC(C(=O)O)C(C)CC(=O)Nc1ccn(-c2ccccc2)n1 (centres undefined) | 13.3% |
| CCCOc1ccc(N2C(=O)CC(N(CCC)C(=O)CCC(=O)O)C2=O)cc1 (centres undefined) | 11.3% |

| SMILES | inhibition |
| --- | --- |
| CCCCC(C(=O)O)C(C)CC(=O)Nc1cccc(C(=O)O)c1 (centres undefined) | 0.959% |
| CC(C)C1Cc2c(C#N)c(N)n(C)c(=S)c2CO1 (centres undefined) | -8.05% |
| O=C(O)CC(NC(=O)COc1ccc(Cl)cc1Cl)C(=O)O (centres undefined) | 0.167% |
| O=C1C(=O)N(CCN2CCOCC2)C(c2ccccn2)/C1=C(/O)c1ccccc1 (centres undefined) | -11.4% |
| C=CCOC(=O)C1=C(C)NC(SCC(=O)N(CC)CC)=C(C#N)C1c1ccco1 (centres undefined) | -0.086% |
| CN1CCc2c(sc3ncn4nc(-c5ccccc5O)nc4c23)C1 | 87% (active) |
| CN(C)c1ccc(-c2nn3c(-c4ccc(Cl)cc4)nnc3s2)cc1 | 14.6% |
| O=c1oc2c3c4c(cc2c(C(F)(F)F)c1CCN1CCOCC1)CCCN4CCC3 | -7.21% |
| c1ccc(N2CCN(c3nc(-c4ccccn4)nc4ccccc34)CC2)cc1 | 106% (active) |
| Fc1ccc2[nH]c3c(N4CCN(Cc5ccc6c(c5)OCO6)CC4)ncnc3c2c1 | 58.4% (active) |
| COc1ccc(OCC(=O)N2CCN(C(=O)c3cccc4ccccc34)CC2)cc1 | 0.794% |
| C=CCc1cccc(/C=N/c2ncn[nH]2)c1O | -13.3% |
| COc1cccc2c(=O)c(SC(F)(F)C(F)C(F)(F)F)c(C)[nH]c12 (centres undefined) | -12.2% |
| C=CCOc1nc2c(c(=O)n(Cc3ccc(Cl)c(Cl)c3)c(=O)n2C)n1C | -5.33% |
| COCCNc1cc(C)c(C#N)c2nc3ccccc3n12 | -12.3% |
| CC(C)(C)c1cccc(/C=N/O)c1O | 9.58% |
| O=C(O)C1CSCN1S(=O)(=O)c1cccc2nsnc12 (centres undefined) | -1.08% |
| CCN=C1SC(C(=O)Nc2ccc(Cl)c(Cl)c2)CC(=O)N1CC (centres undefined) | 0.946% |
| CC1CN(c2oc(-c3cccs3)nc2C#N)CC(C)O1 (centres undefined) | 5.74% |
